In PubChem BioAssay AID687016 (The Scripps Research Institute Molecular Screening Center, 2013):
Several values for one entry are separate records, joined by “and”; a condition that tells them apart may be missing. Equal values may be shown once. The whole screen tested about 370,000 compounds, of which about 2,800 (0.76%) were called active. The full list was thinned out, with actives kept by preference. Unmarked numbers belong to inactive results. No stated cut-off is given here; in the data, active means inhibition above about 21%; inactive means the rest.

target: E3 ubiquitin-protein ligase UHRF1 (Homo sapiens) (UniProt Q96T88); test: blockers of UHRF1 binding to methyl-oligo – biochemical, TR-FRET, human UHRF1, single concentration, counter-screen for MBD2 inhibitor project, primary screen (AID 687016); details: UHRF1 binding to methylated oligo, at 4.4 µM, hits give high values;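 further: UHRF1 SRA domain binding a hemimethylated CpG hairpin DNA probe; 0% = median of test compound wells and 100% = reference inhibitor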
Sequence (Q96T88 whole entry, looked up, the tested form may be a part): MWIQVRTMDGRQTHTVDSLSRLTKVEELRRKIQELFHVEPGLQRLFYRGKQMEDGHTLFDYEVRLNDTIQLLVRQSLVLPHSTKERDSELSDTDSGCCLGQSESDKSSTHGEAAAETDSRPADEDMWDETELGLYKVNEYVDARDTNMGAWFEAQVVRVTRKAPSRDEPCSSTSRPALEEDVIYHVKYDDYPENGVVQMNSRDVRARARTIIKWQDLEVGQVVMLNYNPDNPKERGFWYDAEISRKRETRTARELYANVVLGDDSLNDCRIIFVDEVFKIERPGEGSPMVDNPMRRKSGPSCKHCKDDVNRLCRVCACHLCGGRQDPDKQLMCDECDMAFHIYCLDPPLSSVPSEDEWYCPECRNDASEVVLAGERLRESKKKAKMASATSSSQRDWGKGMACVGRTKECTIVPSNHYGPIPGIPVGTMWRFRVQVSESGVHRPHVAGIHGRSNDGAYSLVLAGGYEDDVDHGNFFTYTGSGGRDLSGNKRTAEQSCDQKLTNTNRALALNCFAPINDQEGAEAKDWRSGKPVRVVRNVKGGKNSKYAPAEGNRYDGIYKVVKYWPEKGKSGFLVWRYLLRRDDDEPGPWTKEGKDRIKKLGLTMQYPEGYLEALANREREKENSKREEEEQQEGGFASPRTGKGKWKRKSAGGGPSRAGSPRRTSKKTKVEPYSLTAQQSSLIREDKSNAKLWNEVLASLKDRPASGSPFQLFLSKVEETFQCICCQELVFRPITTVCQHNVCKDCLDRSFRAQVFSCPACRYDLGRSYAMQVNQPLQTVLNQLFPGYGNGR

| Structure (SMILES) | inhibition |
| --- | --- |
| O=C(NCc1cccs1)C1CCCN(S(=O)(=O)c2ccc([N+](=O)[O-])cc2)C1 (stereo not drawn) | 1.19% |
| CC1CN(CCOc2ccccc2[N+](=O)[O-])CC(C)O1 (stereo not drawn) | 0.96% |
| COc1ccc(-c2cc(-c3nnc(SCc4ccc([N+](=O)[O-])cc4)n3N)[nH]n2)cc1 | -1.01% |
| CCN(CC)CCOc1ccc2c(c1)C(=NNC(=O)c1ccccn1)c1cc(OCCN(CC)CC)ccc1-2 | 105% (active) |
| Cn1c(=O)c2c(ncn2CC(=O)N2CCN(c3ccccc3)CC2)n(C)c1=O | -2.46% |
| S=C(NC1CCCCC1)NN1CCOCC1 | 32.8% (active) |
| Cc1nc(CNc2ncnc3ccc(-c4ccc5c(c4)OCO5)cc23)cs1 | -2.89% |
| O=C(CN1CCCCC1)Nc1ccccc1Cl | 45.6% (active) |
| COc1ccc(Cl)cc1NC(=O)COC(=O)c1ccc(Br)o1 | 0.18% |
| O=C(CSc1nc2ccccc2n1Cc1ccccc1Cl)N/N=C\c1c[nH]c2ccccc12 | -1.5% |
| Cc1ccc(NC(=O)Cn2sc3ccccc3c2=O)cc1 | -0.79% |
| COc1ccc(NC(=O)C2(C)Cc3c(-c4cccc(NC(C)=O)c4)ccnc3O2)cc1OC (stereo not drawn) | 3.78% |
| CC1(C)C(=O)Nc2ccccc2N1C(=O)COC(=O)Cn1cnc2ccccc2c1=O | 1.64% |
| COc1ccc(S(=O)(=O)N2CCc3ccccc32)cc1C(=O)Nc1cc(S(C)(=O)=O)ccc1Cl | 21.6% (active) |
| Cc1cc(C(F)(F)F)c(C#N)c(SCC(=O)NC2CC2)n1 | 25.8% (active) |
| COc1ccc([C@H]2OC(=O)C[C@H]2C(=O)N2CCN(c3ccccc3F)CC2)cc1OC | -2.23% |
| CCOc1ccc(N(CC(=O)Nc2c(C)n(C)n(-c3ccccc3)c2=O)S(=O)(=O)c2ccc(Cl)s2)cc1 | -0.95% |
| Oc1ccc(N2CCN(C(=S)NCc3ccccc3)CC2)cc1 | 40.4% (active) |
| COc1ccc(N2CCN(CCNS(=O)(=O)c3ccc(C(C)(C)C)cc3)CC2)cc1 | 0.26% |
| COc1ccc(CSc2nnc(SCC(=O)Nc3ccccc3C(F)(F)F)s2)cc1 | 2.07% |
| CCCOc1ccc(Oc2c(Cl)cnn(Cc3cccc4ccccc34)c2=O)cc1 | 2.95% |
| COC(=O)C1CN(CCc2ccccc2)CCS(=O)(=O)N1Cc1cccc(Cl)c1 (stereo not drawn) | 1.44% |
| CN(C(=O)COC(=O)c1cc(=O)[nH]c2ccccc12)C1CCCCC1 | -1.98% |
| Cc1ccc(NC(=O)Nc2cc(C)nn2-c2ccccc2)cc1 | -0.03% |
| COC(=O)[C@H](C(C)C)N(CCCc1cn(Cc2ccccc2)nn1)S(=O)(=O)c1ccc(F)cc1Br | 7.41% |
| COc1ccc(Cc2n[nH]c(=S)n2NC(=O)Nc2ccc(C)cc2)cc1 | -1.17% |
| C[C@@H]1CN([C@H](C)CO)S(=O)(=O)c2ccc(C#C[C@@H](C)O)cc2O[C@@H]1CN(C)Cc1ccc(-c2ccccc2)cc1 | 0.52% |

| Structure (SMILES) | inhibition |
| --- | --- |
| O=C(Nc1ccccc1)C1CCN(C(=O)c2ccc(Br)cc2)CC1 | -0.01% |
| Cc1ccccc1CN1CCCCC(NC(=O)c2cccc(C#N)c2)C1=O (stereo not drawn) | -0.18% |
| OC(CN1C2=NCCCN2c2ccccc21)c1ccc(Br)cc1 (stereo not drawn) | 68.9% (active) |
| CCOC(=O)/C(=N\Nc1ccccc1Cl)N(C)C1CCS(=O)(=O)C1 (stereo not drawn) | 23.3% (active) |
| CN(CCOc1ccc(CC2SC(=O)NC2=O)cc1)c1ccccn1 (stereo not drawn) | 0.45% and -0.75% |
| CC(C)(COC(=O)Nc1ccccc1)COC(=O)Nc1ccccc1 | -1.28% |
| O=C(Nc1c(-c2ccccc2)nc2c(Br)cc(Br)cn12)c1ccco1 | 1.55% |
| CCOC(=O)C(=O)N(Cc1ccccc1)c1ccccc1C(=O)Nc1cc(OC)ccc1OC | 1.4% |
| CCCCC(=O)N[C@@H]1CC[C@@]23CCCN2C(=O)CCC[C@H]3[C@H]1C | -2.76% |
| COc1ccc(C(=O)OCCN2CCN(C3CN(Cc4cn(Cc5ccccc5F)nn4)S(=O)(=O)C3)CC2)cc1OC (stereo not drawn) | 16.4% |
| N#CCC[C@H]1CC[C@]2(CCCN(Cc3ccc(Cl)cc3)C2)O1 | 3.52% |
| Cc1nn2c3ccccc3nc2n(C)c1=O | 64.7% (active) |
| C=CCN1C(=O)[C@H](CC(=O)N2CCN(C(=O)OCC)CC2)[C@@]2(C(=O)OCC)CCCC=C12 | -2.61% |
| COc1ccc(-n2c(SCC(=O)Nc3ccc(C)c(Cl)c3)nc3ccccc3c2=O)cc1 | 0.63% |
| COc1cccc(C(=O)NC(=O)Nc2nc(C)cc(C(F)(F)F)n2)c1 | 0.01% |
| C=CCN1C(=O)[C@@H](CC(=O)NCC2CCCCC2)[C@]2(C(=O)OC)CCCCC=C12 | -2.02% |
| COc1ccc(C(=O)NCCSc2ccccc2C)cc1 | 0.98% |
| Cc1ccccc1CN1CCCCC(NC(=O)Nc2ccccc2F)C1=O (stereo not drawn) | -1.71% |
| Cc1ccc(C(=O)N(Cc2ccccn2)CC2CCCO2)cc1 (stereo not drawn) | 0.72% |
| N[C@@H](Cc1ccccc1)C(=O)N1CCC[C@@H]1C(=O)N1CCC2CCN(S(=O)(=O)c3ccccc3)CC21 (stereo partly drawn) | 1.24% |
| COC(=O)c1cccc(Cn2ccc3ccc(-c4ccc5ccn(C(=O)c6ccccc6C)c5c4)cc32)c1 | -1.17% |
| COc1cc(C(=S)N2CCOCC2)cc(OC)c1OC(=O)c1ccc([N+](=O)[O-])cc1[N+](=O)[O-] | 3.69% |
| COc1ccccc1CCNC(=O)C1CCN(c2nc(C)cc(C)n2)CC1 | 2.65% |
| Cc1ccc(-c2nnc(SCC(=O)Nc3ccc(Oc4ccccc4)cc3)n2Cc2ccco2)cc1 | -0.31% |
| Cc1cc(C)cc(NC(=O)Cn2cnc3c(nnn3Cc3ccc(F)cc3)c2=O)c1 | 0.23% |
| C=CCc1cccc2cc(C(=O)NC3CCCC3)c(=O)oc12 | 2.45% |
